According to PubChem BioAssay AID493231 (Broad Institute, 2011):
Entries with a potency or affinity are not part of this list. Active and inactive are the calls of the source. No rule for the calls is given here.

molecular target: Acyl-homoserine lactone acylase PvdQ (Pseudomonas aeruginosa (strain ATCC 15692 / DSM 22644 / CIP 104116 / JCM 14847 / LMG 12228 / 1C / PRS 101 / PAO1)) (UniProt Q9I194); assay: P. aeruginosa PvdQ acylase inhibitors, dose response, biochemical, fluorescence, plate reader and imaging, cherry-picks (AID 493231); conditions: purified PvdQ acylase, fluorogenic substrate; series mostly up to 10 µM; activity change, negative = inhibition: at the top concentration;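 also: 0% = neutral control wells and -100% = reference inhibitor wells; more negative values mean stronger inhibition of the acylase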
Sequence (Q9I194 whole entry, looked up): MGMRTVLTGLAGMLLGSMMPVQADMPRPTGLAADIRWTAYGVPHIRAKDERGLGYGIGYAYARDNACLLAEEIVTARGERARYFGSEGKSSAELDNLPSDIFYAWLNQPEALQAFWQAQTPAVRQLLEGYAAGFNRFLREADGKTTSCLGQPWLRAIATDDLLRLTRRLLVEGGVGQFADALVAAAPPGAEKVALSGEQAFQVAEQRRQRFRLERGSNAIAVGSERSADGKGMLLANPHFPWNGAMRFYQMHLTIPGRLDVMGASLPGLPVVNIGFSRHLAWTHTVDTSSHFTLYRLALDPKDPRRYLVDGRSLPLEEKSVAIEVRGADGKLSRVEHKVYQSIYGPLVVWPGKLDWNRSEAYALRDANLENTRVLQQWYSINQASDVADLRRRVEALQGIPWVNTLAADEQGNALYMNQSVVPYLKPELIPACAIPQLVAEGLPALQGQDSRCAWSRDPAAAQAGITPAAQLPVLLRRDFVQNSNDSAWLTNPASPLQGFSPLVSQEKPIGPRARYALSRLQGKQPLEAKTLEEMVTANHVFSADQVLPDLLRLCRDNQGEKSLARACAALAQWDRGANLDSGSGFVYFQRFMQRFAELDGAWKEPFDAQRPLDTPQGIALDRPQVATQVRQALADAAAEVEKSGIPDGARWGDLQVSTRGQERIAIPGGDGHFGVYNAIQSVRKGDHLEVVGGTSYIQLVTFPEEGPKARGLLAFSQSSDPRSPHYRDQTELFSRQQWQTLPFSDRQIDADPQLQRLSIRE

Structure (SMILES) | activity change, negative = inhibition
O=[N+]([O-])c1ccc2c(c1)Cc1cc(O)ccc1-2 | -7.24 unspecified (inactive)
CC1(C)CC2(CCO1)NCCN1C(=O)CSC12 (stereo not drawn) | 10.7 unspecified (inactive)
Cc1cc(N(CCCl)CCCl)ccc1C=NNC(=O)c1cccnc1 | -1.65 unspecified (inactive)
